High-throughput results: PubChem BioAssay, National Center for Advancing Translational Sciences (NCATS)
Giardia FBPA inh – Giardia lamblia aldolase inhibition. Potency, µM (series often up to 59.6 µM), without a hit: at the highest dose activity, negative = inhibition, usual class: inhibitors. actives 0.71% (n = 290,000). purified Giardia FBPA. A8B2U2; further: nearly all actives have a fitted effect of over 55% in size
Target sequence (A8B2U2 whole entry, looked up): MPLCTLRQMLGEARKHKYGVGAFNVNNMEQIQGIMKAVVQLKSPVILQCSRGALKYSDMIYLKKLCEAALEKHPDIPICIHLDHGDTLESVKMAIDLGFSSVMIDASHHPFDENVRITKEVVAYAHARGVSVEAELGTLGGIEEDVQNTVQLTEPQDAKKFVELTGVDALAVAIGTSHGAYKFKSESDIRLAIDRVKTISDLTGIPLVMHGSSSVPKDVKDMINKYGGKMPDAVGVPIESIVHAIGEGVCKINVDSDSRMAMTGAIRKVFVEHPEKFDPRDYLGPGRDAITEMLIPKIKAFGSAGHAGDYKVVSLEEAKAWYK
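Giardia FBPA (40 nM reagent) was preincubated 10 min at RT with compound (up to 57.5 uM final), then substrate plus GAPDH/TPI/NAD/arsenate coupling system with diaphorase/resazurin was added; resorufin fluorescence (525/598 nm) was read after 20 min.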
LmPK inh – LmPK (Leishmania mexicana) enzyme inhibition | Q27686 | actives 0.37% (n = 290,000) | purified LmPK, Kinase-Glo ATP luminescence, 1 h | AID 1721 | Potency, µM (top dose mostly 57.5 µM), inactives show at the top dose activity change, negative = inhibition, hits mostly inhibitors
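ATP generated from ADP (0.1 mM) and PEP (0.5 mM) by 0.1 nM LmPK over 1 h at room temperature (pH 7.2 imidazole buffer) was detected by coupled luciferase luminescence. Values were normalized to uninhibited and no-enzyme wells.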
TbPYK inhibitor – T. brucei pyruvate kinase inhibition; TbPYK enzyme, Kinase-Glo Plus ATP luminescence, 45 min; Potency, µM (highest dose often 76.8 µM), for inactives: at the highest dose activity, negative = inhibition, usual class: inhibitors; actives 0.12% (n = 410,000); further: nearly all actives have a fitted effect of over 50% in size
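TbPYK + substrate in 50 mM TEA pH 7.2, 100 mM KCl, 10 mM MgCl2, 0.05% BSA, 0.01% Tween-20; cpd pinned; ADP 130 uM final; 45 min RT; Kinase-Glo Plus 10 min; luminescence endpoint.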
RE007 growth inh – less growth of the S. pombe RE007 Vpr strain; S. pombe RE007 Vpr strain, BacTiter-Glo ATP luminescence, 24 h; actives 0.21% (n = 360,000); Potency, µM (highest dose often 92.2 µM), for inactives: at the highest dose activity change, negative = less growth, usual class: inhibitors; active means well fitted falling curve with a large enough effect; inconclusive means small, poorly fitted or top-dose-only effect; inactive means no such curve, though single readings can be large or run the other way; further: nearly all actives have a fitted effect of over 50% in size
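Fission yeast strain RE007, carrying one chromosomally integrated HIV-1 vpr copy, was seeded at OD 0.01 in PMG+AL medium with 23 nL pinned compound. After 24 h at 30 °C and 99% humidity, viability was read by BacTiter-Glo luminescence.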
The depositor's hits bear a star; [ ] = another dose, or the depositor's remark. Shown are actives, neighbours in structure and some others; about 0.95% of the full set was active somewhere. Unless noted, the call rests on the fitted dose curve; in most records, active means well fitted curve in the direction sought with a large enough effect; inconclusive means small, poorly fitted or top-dose-only effect, or another doubt; inactive means no such curve, though single readings can be large; an effect the other way counts as inactive or inconclusive. On the % scale 0 is the no-effect control and ±100 the full control effect; potency means the concentration at half of the fitted maximal effect.

Results for Cc1ccc(/C(=C\CN2CCCC2)c2cccc(/C=C/C(=O)O)n2)cc1 ?
TbPYK inhibitor: 3%

How did CN(C)CC1CC/C(=C\c2ccc(O)cc2)C1=O (stereo unspecified) do in these assays?
TbPYK inhibitor: inconclusive; RE007 growth inh: 11µM*

What do the screens show for `S=c1[nH]nc(SCc2ccccc2)c2[nH]cnc12`?
TbPYK inhibitor: inconclusive; RE007 growth inh: 3%

How did O=C(c1ccco1)n1c(=S)nc2ccccn21 do in these assays?
Giardia FBPA inh: inconclusive; LmPK inh: 14µM*; TbPYK inhibitor: -19%; RE007 growth inh: -4%

Results for CN(C)c1ccc(-c2nc3ccccc3n2C)cc1 ?
Giardia FBPA inh: -12%; LmPK inh: 13µM*; TbPYK inhibitor: inconclusive; RE007 growth inh: inconclusive

Results for O=C(N/N=C/c1ccccc1C(=O)O)C(=O)N1CCCCC1 ?
Giardia FBPA inh: 1%; LmPK inh: -2%; TbPYK inhibitor: -3%; RE007 growth inh: 6%

Results for Cc1noc(C)c1-c1ccc2ncnc(NCc3cccc(C(F)(F)F)c3)c2c1 ?
Giardia FBPA inh: -3%

What do the screens show for `CCOC(=O)/C(=N/Nc1ccc(OC)cc1)N1CCCc2ccccc21`?
Giardia FBPA inh: 16µM*; LmPK inh: 1%; TbPYK inhibitor: 0%; RE007 growth inh: 80%

What do the screens show for `O=C(c1ccccc1)c1cc(Cl)ccc1N1C(=O)C=CC1=O`?
Giardia FBPA inh: inconclusive; LmPK inh: inconclusive; TbPYK inhibitor: 4.5µM*; RE007 growth inh: 25µM*

How did N/C(=N\OC(=O)c1ccc2c(c1)OCO2)c1cccc([N+](=O)[O-])c1 do in these assays?
Giardia FBPA inh: 1%; LmPK inh: -10%; TbPYK inhibitor: -23%; RE007 growth inh: -19%

Results for CC1=C(C(=O)O)N2C(=O)C(NC(=O)C(N)C3=CCC=CC3)C2SC1 (stereo unspecified) ?
Giardia FBPA inh: 7.9µM*

How did Cc1cc(C(C)C)n2c(nc3ccccc32)c1C#N do in these assays?
Giardia FBPA inh: 1%; LmPK inh: 10%

Results for Cc1ccc(-c2cn3c(=S)[nH]nc3s2)cc1 ?
Giardia FBPA inh: -9%; LmPK inh: 2.2µM*; TbPYK inhibitor: inconclusive; RE007 growth inh: 4%

Results for Cc1ccc(NC(=S)N2CCOCC2)cc1 ?
Giardia FBPA inh: -8%; LmPK inh: -2%; TbPYK inhibitor: -1%; RE007 growth inh: 11%

How did CCCCn1c(-c2csc(CC)c2)n[nH]c1=S do in these assays?
Giardia FBPA inh: 18%; LmPK inh: inconclusive; TbPYK inhibitor: 4µM*; RE007 growth inh: -4%

How did O=C(Nc1ccc(C(=O)N2CCCC2)cc1)c1ccc2c(c1)OCO2 do in these assays?
Giardia FBPA inh: 3%; LmPK inh: 16µM*; TbPYK inhibitor: 1%; RE007 growth inh: inconclusive

Results for Oc1ccc(/C=N/N2CCN(C3c4ccccc4-c4ccccc43)CC2)cc1 ?
Giardia FBPA inh: 29%; LmPK inh: 3%; TbPYK inhibitor: 4%; RE007 growth inh: -6%

What do the screens show for `CC(C)(C)OC(=O)C[C@@H]1C/C=C\C[C@@H](CC(=O)N(CCO)Cc2ccccc2)C(=O)NC[C@H](c2ccccc2)OC1=O`?
TbPYK inhibitor: -2%; RE007 growth inh: 19%

How did CC(C)CCNC(=O)C(CC(C)C)NC(=O)C1OC1C(=O)O (stereo unspecified) do in these assays?
Giardia FBPA inh: 5%

Results for Cc1ccc(/C=N/NC(=O)c2ccco2)s1 ?
Giardia FBPA inh: 0%; LmPK inh: -17%; TbPYK inhibitor: -27%; RE007 growth inh: -13%

What do the screens show for `Brc1ccccc1/C=N/Nc1ccccn1`?
Giardia FBPA inh: 1%; LmPK inh: -25%; TbPYK inhibitor: -3%; RE007 growth inh: -5%

How did CCCOc1ccc(N2C(=O)CC(N3CCC(C(=O)OCC)CC3)C2=O)cc1 (stereo unspecified) do in these assays?
Giardia FBPA inh: 7%; LmPK inh: 7%; TbPYK inhibitor: 3%; RE007 growth inh: 5.6µM*

Results for O=C1CC(N2CCC(c3nc4ccccc4o3)CC2)C(=O)N1c1ccc(Cl)c(C(F)(F)F)c1 (stereo unspecified) ?
Giardia FBPA inh: -3%; LmPK inh: 0%; TbPYK inhibitor: -3%; RE007 growth inh: 28µM*

What do the screens show for `O=c1[nH][nH]c(=S)n1C1CCCCC1`?
Giardia FBPA inh: 20µM*; LmPK inh: inconclusive; TbPYK inhibitor: 2.5µM*; RE007 growth inh: -1%

How did Cc1nc(N=Nc2cc([N+](=O)[O-])ccc2Cl)c(COP(=O)(O)O)c(C=O)c1O do in these assays?
Giardia FBPA inh: 22µM*

Results for C=CCn1c(Cc2c[nH]c3ccccc23)n[nH]c1=S ?
Giardia FBPA inh: -9%; LmPK inh: -20%; TbPYK inhibitor: 13µM*; RE007 growth inh: 6%

How did COc1ccc(C2CC(=O)N3CN(C4CCCCC4)CSC3=C2C#N)c(OC)c1 (stereo unspecified) do in these assays?
TbPYK inhibitor: 18µM*

Results for COc1ccc(Oc2ncc3nc(CCc4ccccc4)c(=O)n(C[C@H]4CCCO4)c3n2)cc1 ?
Giardia FBPA inh: 6%

How did [NH-]CCC([O-])=NC(Cc1cnc[nH]1)C(=O)[O-].[Zn+2] (stereo unspecified) do in these assays?
TbPYK inhibitor: 2%

How did Cc1ccc2nc(-c3ccc4c(c3)OCCO4)cn2c1 do in these assays?
Giardia FBPA inh: inconclusive; LmPK inh: 14µM*; TbPYK inhibitor: -11%; RE007 growth inh: inconclusive

What do the screens show for `COc1ccc(C(=O)O/N=C(\C)c2ccccc2)cc1`?
Giardia FBPA inh: -6%; LmPK inh: 6.3µM*; TbPYK inhibitor: 13µM*; RE007 growth inh: -1%

How did O=C(N/N=C/c1sc2ccccc2c1O)c1ccccc1 do in these assays?
Giardia FBPA inh: inconclusive; LmPK inh: -4%; TbPYK inhibitor: -2%; RE007 growth inh: 45µM*

Results for CCOc1ccc(N2C(=O)CC(SCc3nc4ccccc4[nH]3)C2=O)cc1 (stereo unspecified) ?
Giardia FBPA inh: -17%; LmPK inh: 2%; TbPYK inhibitor: 5%; RE007 growth inh: 10µM*

How did Cc1c(N)c(C)c([N+](=O)[O-])c(C)c1[N+](=O)[O-] do in these assays?
Giardia FBPA inh: -3%; LmPK inh: 9%; TbPYK inhibitor: 4%; RE007 growth inh: -4%

How did CN1CCC(NC(=O)Nc2ccc(Br)cc2)CC1 do in these assays?
Giardia FBPA inh: 0%; LmPK inh: 2%; TbPYK inhibitor: -2%; RE007 growth inh: -2%

Results for COc1ccc(OC)c(Nc2nc(=O)c3cccnc3s2)c1 ?
Giardia FBPA inh: inconclusive; LmPK inh: 2%; TbPYK inhibitor: 35µM*; RE007 growth inh: -3%

Results for Cc1ccc(C(=O)Nc2ncc(C)s2)o1 ?
Giardia FBPA inh: 0%; LmPK inh: 13µM*; TbPYK inhibitor: -21%; RE007 growth inh: -18%
